Compound activity (PubChem BioAssay)
USP1 inh – Inhibitors of USP1/UAF1: Primary Screen; Ubiquitin carboxyl-terminal hydrolase 1 (Homo sapiens), O94782; recombinant USP1/UAF1, Ub-Rhodamine cleavage fluorescence; Potency, µM (top dose mostly 57.1 µM), inactives show at the top dose activity change, negative = inhibition, most hits filed as inhibitors; 390,000 tested, 0.23% active; AID 743255, 2014; further: potency means the concentration at half of the fitted maximal effect; nearly all actives have a fitted effect of over 60% in size
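In this screen, compounds sit with the deubiquitinase complex (1nM) for 15 min at room temperature before Ub-Rho is added at 150nM final. Fluorescence rise is then followed for 6 reads every 60 seconds.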
PLK1 PBD block – qHTS for Inhibitors of PLK1-PDB (polo-like kinase 1 - polo-box domain): Primary Screen. Plk1 PBD binding of FITC phosphopeptide, fluorescence polarization. 360,000 tested, 2.8% active. Potency, µM, without a hit: max response, negative = inhibition, most hits filed as inhibitors; further: potency means the concentration at half of the fitted maximal effect; series mostly up to about 57 µM; nearly all actives have a fitted effect of over 65% in size
WRN inhibitor – qHTS for Inhibitors of WRN Helicase | Bifunctional 3'-5' exonuclease/ATP-dependent helicase WRN (Homo sapiens), Q14191 | WRN helicase unwinding, fluorescent forked duplex, kinetic | Potency, µM (series often up to 114 µM), inactives show at the highest dose activity change, negative = inhibition, hits mostly inhibitors | 360,000 tested, 0.46% active | AID 651768, 2012; further: potency means the concentration at half of the fitted maximal effect; nearly all actives have a fitted effect of over 55% in size
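Fluorescence dequenching readout, ex 525 nm/em 598 nm, kinetic mode: forked duplex DNA (100 nM final) with adjacent fluorophore and quencher unwound by WRN (20 nM final) with 2 mM ATP. Compound preincubation 15 min, room temperature.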
PI5P4Ka inh – qHTS for Inhibitors of phosphatidylinositol 5-phosphate 4-kinase (PI5P4K); 330,000 tested, 1.2% active; AID 652105, 2013; max response, %; PI5P4Kalpha enzyme, ADP-Glo luminescence, 60 min; active compounds read low; active means max response of -50% or lower; inconclusive means between -30% and -50%; inactive means -30% or higher; further: value at the top dose of about 77 µM
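Human PI5P4Kalpha with substrate in 0.038 M HEPES pH 7.4, 0.28 mM EGTA, 0.1% CHAPS, 5% DMSO; reaction started with 5 microM ATP (final), 60 min at room temperature. ADP formed read by ADP-Glo luminescence.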
USP2a inh – qHTS Assay for Inhibitors of Ubiquitin-specific Protease USP2a Using CHOP2 as the Reporter; Potency, µM (highest dose often 38.3 µM), inactives show at the highest dose activity change, negative = inhibition, hits mostly inhibitors; Ubiquitin carboxyl-terminal hydrolase 2 (Homo sapiens), O75604; USP2 core, Ub-CHOP2 coupled fluorogenic reporter, 485/531; 330,000 tested, 0.01% active;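 further: potency means the concentration at half of the fitted maximal effect; plate controls were DMSO wells for no effect and full inhibition by NEM control for full effect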
Target sequence (O75604 whole entry, looked up): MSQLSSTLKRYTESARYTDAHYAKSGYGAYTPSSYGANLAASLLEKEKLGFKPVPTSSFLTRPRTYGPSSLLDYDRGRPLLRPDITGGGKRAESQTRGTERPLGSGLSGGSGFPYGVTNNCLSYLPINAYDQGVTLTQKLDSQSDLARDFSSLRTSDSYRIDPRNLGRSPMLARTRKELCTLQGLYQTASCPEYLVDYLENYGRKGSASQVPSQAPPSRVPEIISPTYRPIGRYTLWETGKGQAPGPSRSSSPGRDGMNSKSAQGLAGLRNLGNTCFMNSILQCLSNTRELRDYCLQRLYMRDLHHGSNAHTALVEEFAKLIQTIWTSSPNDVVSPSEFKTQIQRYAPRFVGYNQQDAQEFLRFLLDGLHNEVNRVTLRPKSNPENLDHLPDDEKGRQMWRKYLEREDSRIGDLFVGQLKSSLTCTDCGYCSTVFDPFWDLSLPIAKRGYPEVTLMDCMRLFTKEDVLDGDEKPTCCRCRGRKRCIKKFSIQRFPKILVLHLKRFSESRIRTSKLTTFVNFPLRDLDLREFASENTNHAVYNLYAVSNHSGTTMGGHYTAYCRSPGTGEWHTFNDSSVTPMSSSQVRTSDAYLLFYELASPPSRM
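Cell-free coupled assay: 10nM USP2 core preincubated 30min RT with compound in Tris-HCl pH 8.0/CaCl2/CHAPS buffer, then 25nM Ub-CHOP2 and 25nM reporter substrate; fluorescence (Ex 485/Em 531) read after 60min RT, normalized to NEM inhibition, concentration-response curves fitted.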
* marks the source's active call; other numbers are inactive results; ? = inconclusive; . = no result given; [ ] = remark or other dose. An excerpt weighted towards active compounds, which were near 3.3% of everything screened. Unless noted, the call rests on the fitted dose curve; in most records, active means well fitted curve in the direction sought with a large enough effect; inconclusive means small, poorly fitted or top-dose-only effect, or another doubt; inactive means no such curve, though single readings can be large; an effect the other way counts as inactive or inconclusive. Unless noted, on the % scale 0 is the no-effect control and ±100 the full control effect.

SMILES	USP1 inh	PLK1 PBD block	WRN inhibitor	PI5P4Ka inh	USP2a inh
CCCn1c(SCc2nc(-c3ccccc3C)no2)nnc1-c1ccc(Cl)cc1	-20%	.	.	.	.
N#Cc1cc2c(nc1SCc1ccccc1)CCCCC2	-20%	3.8µM*	1%	-13	0%
CCc1ccc(CNC(=O)c2cnc3sc(N(CC)CC)nn3c2=O)cc1	-11%	.	.	.	.
Nc1ccccc1Sc1nc2ccccc2[nH]1	-10%	13µM*	-28%	?	0%
Cc1ccc(NC(=O)c2cc(S(=O)(=O)N3CCc4ccccc43)cn2C)c(Cl)c1	-15%	.	.	.	.
CN(C)CCC(=O)c1ccc2c(c1)OCO2	-5%	19µM*	?	-1	0%
Cc1cc(C)nc(NNC(=O)NC2CCCCC2)n1	-19%	27µM*	0%	-3	9%
O=C1C(Cl)=C(NCCc2ccccc2)C(=O)N1CCc1ccccc1	-6%	-7%	-6%	0	7%
Cc1cccc(C(=O)n2c(=S)nc3cc(C)ccn32)c1	-17%	21µM*	-3%	9	2%
COc1ccc2c(c1)CC(C(=O)NCCN1CCN(c3cccc(Cl)c3)CC1)CO2 (stereo unspecified)	-11%	.	.	.	.
COc1ccc2c(c1)CC(C(=O)N1CCC(C(N)=O)CC1)CO2 (stereo unspecified)	11%	.	.	.	.
N#CCCSCc1ccc2oc(C(=O)O)cc2c1	-1%	-10%	-8%	.	3%
O=C(NNC(=S)Nc1ccc(F)cc1)c1cccc([N+](=O)[O-])c1	-10%	-13%	-27%	5	1%
Brc1ccc(NC2=Nc3ccccc3CC2)cc1	-2%	12µM*	7%	?	2%
COc1ccc(NC(=O)Cn2cnc3c(nc4n3CCCCC4)c2=O)c(OC)c1	-22%	.	.	.	.
Cc1ccccc1OC(=O)n1c(=S)oc2cc(Cl)ccc21	-7%	13µM*	9%	-27	1%
Cc1c(O)cc2c(c1O)C(=O)CC(c1ccc(O)cc1)O2 (stereo unspecified)	-19%	-16%	-8%[11.6 µM]	-80*	-1%
Cc1ccc(NS(=O)(=O)c2ccc3c(c2)[C@H]2C=CC[C@H]2[C@@H](c2ccc(F)cc2)N3)cc1C	-12%	.	.	.	.
O=C(CSc1ccccn1)N1CCN(c2cccc(Cl)c2)CC1	-8%	12µM*	-3%	-9	5%
Cc1nc2ccc([N+](=O)[O-])cc2nc1C	-25%	2%	-2%	2	13%
Cc1ccccc1-n1c(C)cc(/C=N/Nc2ccc([N+](=O)[O-])cn2)c1C	-14%	-5%	-3%	-4	3%
COc1cccc(CNCCSc2nnnn2C)c1OCc1ccccc1F	-12%	.	.	.	.
Nc1c(C(=O)Nc2ccccc2)nnn1Cc1ccc(F)cc1Cl	-19%	.	.	.	.
CC(=O)c1ccc2c(c1)C1C=CCC1C(C(=O)O)N2 (stereo unspecified)	32µM*	7.5µM*	14µM*	-91*	11µM*
COc1cc(OC)c(NC(=O)C(CC(C)C)N2Cc3ccccc3C2=O)cc1Cl (stereo unspecified)	-9%	.	.	.	.
SMILES	USP1 inh	PLK1 PBD block	WRN inhibitor	PI5P4Ka inh	USP2a inh
CCCCCCCCC(=O)c1c(OC)oc(C=O)cc1=O	-25%	?	-13%[11.6 µM]	-84*	.
CC(=O)NCc1cc(Cl)c2cccnc2c1O	.	.	.	.	-10%
COc1ccc(-c2noc(-c3cccc(OC)c3OC)n2)cc1	-9%	.	.	.	.
Cc1cccc(N2CC(C(=O)Nc3nnc(SCC(=O)Nc4nccs4)s3)CC2=O)c1 (stereo unspecified)	-8%	6%	-16%[57.1 µM]	?	1%
O=C(CSc1nc2nn(-c3ccccc3)c(=O)c-2c2n1CCCCC2)c1ccc(O)c(O)c1	-2%	-20%	2.8µM*	-54*	-2%
CC(OC(=O)CNC(=O)c1ccco1)C(=O)N(C)c1ccccc1 (stereo unspecified)	-21%	27µM*	0%	-5	1%
CSc1nc(N(CCO)CCO)c2sc3nc(-c4ccco4)c4c(c3c2n1)CCC4	?	?	13µM*	-89*	-12%
O=C(Nc1nc(-c2ccccc2)cs1)c1ccccc1NS(=O)(=O)c1ccc(F)cc1	?	27µM*	-4%[11.6 µM]	-16	-9%
COc1cc(CN2CCNC(=O)C2CC(=O)N(C)CCC2CCOCC2)cc(OC)c1 (stereo unspecified)	0%	27µM*	-3%	0	5%
Cc1ccc(-c2nc3ccccc3s2)cc1NC(=S)NC(=O)/C=C/c1ccco1	-8%	-21%	?	-25	0%
COc1ccc2nc(-n3c(O)c(C4=c5ccccc5=NC4=O)[nH]c3=S)sc2c1	?	?	25µM*	-67*	-9%
Cc1sc2nc(-c3ccccn3)[nH]c(=O)c2c1-c1ccccc1	-16%	19µM*	-13%	-13	-4%
Cc1ccc(S(=O)(=O)N2CCC[C@H]2C(=O)OCC(=O)c2ccc3c(c2)NC(=O)CO3)cc1	-14%	27µM*	-4%	-6	0%
O[C@@H]([C@H](O)[C@H](O)CBr)[C@H](O)CBr	-19%	-12%	-2%	-62*	.
CN(C)c1ccc(CNC(=O)c2cccn2-c2nnc(N3CCCCC3)s2)cc1	-16%	.	.	.	.
Cc1cc(=O)[nH]c2nnc(SCc3c(F)cccc3Cl)n12	-10%	.	.	.	.
COc1ccccc1C1CC(=O)Oc2cc(C)cc(C)c21 (stereo unspecified)	-12%	1%	-5%	7	-1%
c1csc(-c2nn3c(Cn4cnc5ccccc54)nnc3s2)c1	-11%	21µM*	-3%	.	-1%
CC(C)Cc1nc2sc3c(c2c(=O)n1N)CC(C(C)C)OC3 (stereo unspecified)	?	17µM*	-1%	-3	0%
CCc1ccc(Oc2nnnn2-c2ccc(C(N)=O)cc2)cc1	-1%	0%	-9%	3	4%
Nc1cc(N)nc(SCC(=O)Nc2ccc(Br)cc2Cl)n1	-7%	11µM*	-4%	-16	-2%
Cc1ccnc(OC(C(=O)O)C(OCc2ccccc2)(c2ccc(F)cc2)c2ccc(F)cc2)n1 (stereo unspecified)	2%	27µM*	-5%	-12	4%
